From PubChem BioAssay
GDH-TPI inh: GDH-TPI coupling enzyme inhibitors, primary screen, artefact control for M. tuberculosis FBA inhibitor project, biochemical, absorbance, full deck | GDH-TPI coupled enzyme counterscreen, NADH absorbance | inhibition, % at 4.8 µM | actives 1.2% (n = 360,000);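 note: 0% = DMSO wells and 100% = wells lacking the enzyme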
FBA Mtb inh: Mtb FBA enzyme inhibitors, primary screen, biochemical, fluorescence, strain H37Rv; Fructose-bisphosphate aldolase (Mycobacterium tuberculosis (strain ATCC 25618 / H37Rv)), …; purified M. tuberculosis FBA, fluorescence read-out; inhibition, % at 1 µM; actives 2.3% (n = 360,000); in the data active = inhibition above about 27%;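 note: 0% = vehicle and 100% = reference inhibitor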
Target sequence (P9WQA3 whole entry, looked up): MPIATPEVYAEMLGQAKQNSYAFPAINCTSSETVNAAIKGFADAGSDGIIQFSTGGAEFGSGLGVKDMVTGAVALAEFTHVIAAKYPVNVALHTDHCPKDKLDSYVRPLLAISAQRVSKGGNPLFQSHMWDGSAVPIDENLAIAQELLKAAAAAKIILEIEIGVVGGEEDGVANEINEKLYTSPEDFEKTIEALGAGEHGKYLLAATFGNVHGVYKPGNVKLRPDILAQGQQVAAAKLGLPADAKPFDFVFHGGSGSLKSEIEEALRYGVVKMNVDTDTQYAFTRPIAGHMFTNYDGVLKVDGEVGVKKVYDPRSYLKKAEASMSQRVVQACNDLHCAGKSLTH
Mtb bLac sens: beta-lactam sensitization of Mtb H37Rv, H37Rv | actives 0.27% (n = 330,000) | M. tuberculosis H37Rv growth with meropenem, percent inhibition | inhibition, % at 25 µM | AID 434955, 2010; call rule not given here;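 note: growth measured after seven days incubation then overnight dye step; 0% = bacteria only wells and 100% = bacteria with antibiotic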
CCHF vOTU inh-1: CCHFV vOTU protease inhibitors, primary screen, biochemical, Pep-AMC substrate, fluorescence. Crimean-Congo hemorrhagic fever virus L polyprotein viral ovarian tumor (vOTU) protease …. inhibition, % at 11.5 µM. actives 0.55% (n = 370,000); note: 0% = vehicle wells with enzyme and 100% = no enzyme wells
RecA intein inh: Mtb RecA intein splicing inhibitors, primary screen, biochemical, fluorescence, HTS | inhibition, % (test concentration not listed) | actives 0.75% (n = 290,000) | Protein RecA (Mycobacterium tuberculosis (strain ATCC 25618 / H37Rv)), P9WHJ3 | cell-free RecA intein splicing; in the data active = inhibition above about 30%;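 note: 0% = vehicle wells and 100% = reference inhibitor control wells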
CCHF vOTU inh-2: CCHFV vOTU protease inhibitors, confirmation, biochemical, Pep-AMC substrate, fluorescence; shares compounds with CCHF vOTU inh-1; Recombinant CCHFV vOTU; inhibition, % at 11.5 µM; actives 17% (n = 1,900); AID 686976, 2013
* = called active by the depositor. Most compounds without a hit are left out; they make up all but 4.2% or so of the library. Cut-off read from the data, not from the text of the source, unless noted: active = inhibition above about 30%; inactive = the rest.

For CCn1c(SCC(=O)Nc2ccc(S(=O)(=O)Nc3cc(C)nc(C)n3)cc2)nc2sc(C)c(C)c2c1=O the results were CCHF vOTU inh-1 8.
`COc1ccc(C2NC(=O)NC(C)=C2C(=O)OC2CCCCC2)cc1` (stereo unspecified) gave GDH-TPI inh 1, FBA Mtb inh -2, CCHF vOTU inh-1 42* and CCHF vOTU inh-2 -4.
For CC1CCC(NC(=O)C(NS(=O)(=O)c2cccc3nsnc23)C(C)C)CC1 (stereo unspecified) the results were GDH-TPI inh 9, FBA Mtb inh -2, Mtb bLac sens -6, CCHF vOTU inh-1 31*, RecA intein inh -8 and CCHF vOTU inh-2 -11.
For CCCCCCCCN1C(=O)[C@@H](CC(=O)NCCCOCCCC)C[C@@]2(C(=O)OC)C1=C[C@H](C(C)(C)C)O[C@@H]2C the results were CCHF vOTU inh-1 16.
Screening CCN1C(=O)[C@H]2[C@@H](c3ccc(OC)cc3)N[C@]3(CCCN(Cc4cccn4C)C3=O)[C@H]2C1=O returned GDH-TPI inh 1, FBA Mtb inh 0, CCHF vOTU inh-1 30* and CCHF vOTU inh-2 -2.
For COc1cccc(C(=O)N[C@H](C(=O)N2CCC[C@H]2C(=O)NCCc2ccccc2Cl)C(C)C)c1 the results were CCHF vOTU inh-1 5.
Screening C#CCNC(=O)C[C@@H]1C(=O)N(Cc2ccc(OC)cc2)C2=CCN(C(=O)OC(C)(C)C)C[C@]21C(=O)OCC returned CCHF vOTU inh-1 2.
For CC(=O)C(C(C)=O)C1(O)C(=O)c2ccccc2C1=O the results were GDH-TPI inh 21, FBA Mtb inh 6, Mtb bLac sens 8, CCHF vOTU inh-1 101*, RecA intein inh 4 and CCHF vOTU inh-2 -12.
For N#Cc1nc(Cc2ccccc2)oc1N1CCC(C(N)=O)CC1 the results were GDH-TPI inh 2, FBA Mtb inh -2, Mtb bLac sens -16, CCHF vOTU inh-1 4 and RecA intein inh -3.
For O=c1cc(-c2c(F)c(F)c(F)c(F)c2F)oc2ccccc12 the results were GDH-TPI inh 1, FBA Mtb inh 0, Mtb bLac sens 100, CCHF vOTU inh-1 -8 and RecA intein inh 29.
`COc1ccc(OCc2cc(C(=O)NC3CCOCC3)no2)c2ccccc12` gave GDH-TPI inh 6, FBA Mtb inh 1, Mtb bLac sens 2, CCHF vOTU inh-1 61*, RecA intein inh 30 and CCHF vOTU inh-2 22.
O=C(C1CCCN(S(=O)(=O)c2ccc(F)cc2)C1)N1CCN(Cc2ccccc2)CC1 (stereo unspecified) was read as CCHF vOTU inh-1 5.
`c1ccc(Cn2cc(CCOCc3ccccn3)c3ccccc32)cc1` gave CCHF vOTU inh-1 32* and CCHF vOTU inh-2 -9.
For O=C(O)/C(=C/c1ccc(Cl)c([N+](=O)[O-])c1)c1ccc(S(=O)(=O)N2CCCCC2)s1 the results were GDH-TPI inh 12, FBA Mtb inh 0, CCHF vOTU inh-1 33* and CCHF vOTU inh-2 -4.
`CC(C)NC(=O)NC1CCN(CC(=O)Nc2ccc3c(c2)OCCO3)CC1` gave CCHF vOTU inh-1 -7.
For Cc1ccc(C(=O)C2CCN(CC(=O)NCc3cccs3)CC2)cc1 the results were CCHF vOTU inh-1 1.
For CCCCCn1nnnc1C1(C)CCCC(=O)N1Cc1ccco1 (stereo unspecified) the results were CCHF vOTU inh-1 -6.
`CSc1ccc(-c2nc(CN3CCCCC3c3cccnc3)c(C)o2)cc1` (stereo unspecified) gave GDH-TPI inh 4, FBA Mtb inh 5, Mtb bLac sens -1, CCHF vOTU inh-1 32*, RecA intein inh 5 and CCHF vOTU inh-2 -18.
O=S(=O)(c1ccccc1)N(CC(F)(F)F)c1ccc(C(O)(C(F)(F)F)C(F)(F)F)cc1 was read as GDH-TPI inh -4, FBA Mtb inh -3, CCHF vOTU inh-1 34* and CCHF vOTU inh-2 0.
COC(=O)Nc1ccc(S(=O)(=O)N2CCC(C(=O)N3CCC(C)CC3)CC2)cc1 was read as GDH-TPI inh 7, FBA Mtb inh 1, Mtb bLac sens 8, CCHF vOTU inh-1 42*, RecA intein inh 0 and CCHF vOTU inh-2 -19.
Cc1c(C(=O)N/N=C/c2ccccc2Cl)[nH][nH]c1=O was read as CCHF vOTU inh-1 -1.
For CCN1C(=O)[C@@H]2[C@H](C1=O)[C@@H]1C(=O)Nc3ccccc3C(=O)N1[C@@H]2c1ccc(OC)cc1 the results were GDH-TPI inh 5, FBA Mtb inh 2, Mtb bLac sens -4, CCHF vOTU inh-1 34*, RecA intein inh 0 and CCHF vOTU inh-2 -31.
Screening Cc1[nH][nH]c(=O)c1C(c1ccc(-c2cccc(C(=O)O)c2)o1)c1c(C)[nH][nH]c1=O returned GDH-TPI inh 1, FBA Mtb inh 0, Mtb bLac sens 5, CCHF vOTU inh-1 40* and CCHF vOTU inh-2 -14.
For N#Cc1ccc(/C=C2\CC3(OC(=O)c4ccco4)CCCN2C3)cc1 (stereo unspecified) the results were CCHF vOTU inh-1 8.
`S=C(Nc1ccc2nsnc2c1)N1CCCCCC1` gave GDH-TPI inh 6, FBA Mtb inh 0, Mtb bLac sens 4, CCHF vOTU inh-1 36*, RecA intein inh 55* and CCHF vOTU inh-2 97*.
COC(=O)N/N=C1/C/C(=N\NC(=O)OC)c2ccccc21 was read as GDH-TPI inh 5, FBA Mtb inh -3, Mtb bLac sens 6, CCHF vOTU inh-1 89*, RecA intein inh 23 and CCHF vOTU inh-2 72*.
Screening OC(c1ccc(Cl)c(F)c1)c1ncc(-c2cccc(C(F)(F)F)c2)[nH]1 (stereo unspecified) returned GDH-TPI inh -4, FBA Mtb inh -2, CCHF vOTU inh-1 36* and CCHF vOTU inh-2 -6.
